ssDAF-12 act – activates DAF-12 receptor from parasite S. stercoralis. HEK293 ssDAF-12/GRIP1 lit1-tk-luc reporter, luminescence; % of 3 µM dafachronic acid response. activation, % at 6.8 µM. 1% of 370,000 active. AID 652126;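 active = activation above the mean over all tested compounds plus 3 SD, cut at about 0.9% in these data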;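 note: 0% = DMSO-only wells and 100% = 3 µM delta7-dafachronic acid wells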
DAX1 inh-1 – NR0B1 (DAX1) inhibition. P51843. HEK293 Gal4-DAX1 luciferase reporter, luminescence. inhibition, % at 6.75 µM. 0.99% of 340,000 active;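 active = inhibition above the mean over all tested compounds plus 3 SD, cut at about 4.2% in these data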;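 note: 0% = DAX1-transfected cells with DMSO and 100% = empty-vector control cells with DMSO; inhibition shows as a rise in luminescence from relieved DAX1 repression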
Target sequence (P51843 207-470 limits assumed): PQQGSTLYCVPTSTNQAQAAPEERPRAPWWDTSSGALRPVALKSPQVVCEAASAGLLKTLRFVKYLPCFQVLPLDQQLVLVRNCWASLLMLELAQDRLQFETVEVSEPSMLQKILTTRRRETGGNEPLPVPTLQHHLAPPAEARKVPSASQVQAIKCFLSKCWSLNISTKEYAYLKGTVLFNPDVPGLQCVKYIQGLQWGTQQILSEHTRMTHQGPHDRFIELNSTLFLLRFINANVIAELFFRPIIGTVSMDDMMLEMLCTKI
hgDAF12 agonist – activates the H. glycines DAF-12 receptor ligand-binding domain | activation, % at 6.8 µM | 1.8% of 370,000 active | HEK293 GAL4-hgDAF12 UAS-luciferase reporter, agonist luminescence; normalized to butyrate control;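 active = activation above a cutoff set at the mean of all screened compounds plus 3 SD, cut at about 10% in these data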;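 note: 0% = DMSO wells and 100% = sodium butyrate wells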
DAX1 inh-2 – blocks DAX1 repression of SF-1 activated StAR promoter; HEK293T StAR-luciferase reporter, SF-1/DAX-1 repression relief; inhibition, % at 6.8 µM; 1.1% of 370,000 active; AID 652010;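 active = inhibition above the mean over all tested compounds plus 3 SD, cut at about 3.6% in these data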;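 note: 0% = DAX-1 cells with DMSO and 100% = cells lacking DAX-1 with DMSO; higher inhibition means more luminescence from relief of DAX-1 repression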
hcDAF-12 act – activators of H. contortus DAF-12 nuclear receptor. HEK293 hcDAF-12 lit1-tk-luc reporter, luminescence; 0% DMSO, 100% Δ7-dafachronic acid. activation, % at 6.8 µM. 1.4% of 370,000 active. AID 652067;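 active = activation above the mean of all tested compounds plus 3 SD, cut at about 5.5% in these data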;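 note: 100% = response to 3 µM Δ7-dafachronic acid high control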
DAX1 conf – confirmation of human DAX1 (NR0B1) inhibitors; shares compounds with DAX1 inh-2; HEK293T StAR-promoter luciferase reporter, SF-1/DAX-1 repression; inhibition, % at 6.8 µM; 87% of 2,400 active; AID 652134;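 active = inhibition above the average of every tested compound plus 3 SD, cut at about 3.8% in these data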;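 note: 0% = DAX-1 cells with DMSO and 100% = no DAX-1 control cells with DMSO; active compounds raise luminescence by relieving repression of the StAR reporter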
Target sequence (P51843 whole entry, looked up): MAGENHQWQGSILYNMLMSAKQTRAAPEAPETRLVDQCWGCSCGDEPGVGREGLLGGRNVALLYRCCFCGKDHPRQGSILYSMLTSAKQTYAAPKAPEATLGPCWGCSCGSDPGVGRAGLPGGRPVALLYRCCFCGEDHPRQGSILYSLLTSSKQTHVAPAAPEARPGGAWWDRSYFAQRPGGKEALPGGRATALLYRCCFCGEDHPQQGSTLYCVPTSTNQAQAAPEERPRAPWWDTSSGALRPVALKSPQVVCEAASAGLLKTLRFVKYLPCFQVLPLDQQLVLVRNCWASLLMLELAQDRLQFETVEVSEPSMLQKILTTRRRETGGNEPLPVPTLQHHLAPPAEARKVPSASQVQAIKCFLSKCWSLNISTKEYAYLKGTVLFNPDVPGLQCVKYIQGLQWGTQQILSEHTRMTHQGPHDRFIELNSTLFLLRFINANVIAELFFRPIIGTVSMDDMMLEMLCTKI
SF1 mutant ctr – counter-screen for DAX1 inhibitors: nonselective inhibitors with SF-1 AF2 mutant; shares compounds with DAX1 inh-2; HEK293 StAR-luciferase, luminescence; inhibition, % at 6.8 µM; 78% of 2,400 active; AID 652136;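 active = inhibition above the mean of all tested compounds plus 3 SD, cut at about 3% in these data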;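 note: 0% = DAX-1 transfected cells with DMSO and 100% = cells without DAX-1 with DMSO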
Starred values were filed as active, the others as inactive; nt = not tested or not shown. Shown are actives, neighbours in structure and some others; about 4.1% of the full set was active somewhere.

SMILES	ssDAF-12 act	DAX1 inh-1	hgDAF12 agonist	DAX1 inh-2	hcDAF-12 act	DAX1 conf	SF1 mutant ctr
CCC(=O)Nc1sc(C(=O)Nc2ccccc2F)c(C)c1C(=O)OC	-0.1	0.2	13.1*	5.9*	3.7	12.8*	6.3*
CCCN1CCN(CCCNC(=O)c2ccc3c(c2)NC(=O)c2ccccc2S3)CC1	-0.6	1.0	2.0	6.1*	1.1	4.4*	1.1
COC(=O)C[C@H]1CC[C@H]2[C@H](COc3ccc(NC(=O)c4cccs4)cc3C(=O)N2C)O1	-1.6	nt	4.3	1.4	-1.6	nt	nt
COc1cc(NC2c3ccccc3C(=O)N2c2ccc(C)cn2)cc(OC)c1OC (stereo unspecified)	0.1	3.8	8.1	6.1*	2.0	3.1	3.1*
CCN1CCN(c2ccc(S(=O)(=O)N3CCCCC3)cc2NC(=O)/C=C/c2ccc(Cl)cc2)CC1	-1.0	-0.3	0.2	4.8*	-0.9	1.5	-0.2
O=C(/C=C/c1ccc2c(c1)OCO2)Nc1cccnc1	-1.1	3.7	10.6*	11.1*	2.6	13.9*	4.5*
Cc1ccccc1Cn1cc(CN2[C@H](C)COc3cc(Br)ccc3S2(=O)=O)nn1	-1.2	nt	-0.5	0.8	-2.2	nt	nt
CCC(C(=O)Nc1nc(C)c(C)s1)c1ccccc1 (stereo unspecified)	-0.6	0.3	-1.7	-0.7	-1.0	nt	nt
CCc1ccc(N2C(=O)C[C@@](C#N)(C(=O)OC)[C@H]2c2ccccc2)cc1	-1.0	nt	-5.6	0.6	-0.2	nt	nt
C/C(C=NNC(=O)c1cc(-c2ccc(Cl)cc2)n[nH]1)=C\c1ccccc1	-1.6	nt	-0.8	-1.9	2.4	nt	nt
COC(=O)[C@]12CCCCC=C1N(Cc1ccc(OC)cc1)C(=O)[C@@H]2CC(=O)NCc1cccs1	-1.1	nt	-3.8	-0.4	-0.7	nt	nt
O=C(/C=C/c1ccco1)Nc1ccc2c(c1)OCO2	0.2	2.3	12.2*	6.1*	2.2	10.8*	6.0*
O=C(Nc1ccc(Cl)cc1)OC[C@@H]1CSCCS(=O)(=O)N1	-0.3	nt	0.9	5.0*	0.2	1.6	0.5
COc1ccc(C=Nn2c(-c3ccc(F)cc3)n[nH]c2=S)c(OC)c1OC	-0.8	nt	-2.2	-1.4	-1.9	nt	nt
COc1cccc(NC(=O)[C@H](NC(=O)[C@@H]2Cc3ccccc3CN2)c2ccccc2)c1	-0.4	-0.1	6.2	4.9*	2.5	4.1*	2.8
C[C@H](O)[C@@H]1CN2CCc3c([nH]c4c(-c5ccc6c(c5)OCO6)cccc34)[C@@H]2C[C@@H]1N(C)C(=O)c1ccco1	-1.1	nt	-2.6	-0.7	0.2	nt	nt
O=C(Nc1ccc2c(c1)nc1n2CCSC1)c1ccccc1	0.0	-0.9	11.6*	5.9*	2.3	12.6*	8.6*
Cc1cc(NC(=O)c2ccco2)sc1C	0.7	0.5	7.3	4.5*	5.7*	6.4*	4.5*
COc1ccc2[nH]c3c(c2c1)CCN[C@]31C(=O)N(C)c2ccccc21	-1.0	nt	-0.1	-0.2	4.6	nt	nt
CC(C)(C)C1=CC(=Nc2ccccc2N)C=C(C(C)(C)C)C1=O	2.9*	0.1	12.9*	4.6*	5.3	-0.6	-0.1
COC(=O)[C@]12C[C@H](CC(=O)N3CCC(c4ccccc4)CC3)C(=O)N(Cc3ccc(Cl)cc3Cl)C1=C[C@H](C(C)C)O[C@@H]2C1CC1	-0.6	nt	-0.3	0.7	1.7	nt	nt
Cn1cccc1C(=O)NCC1COc2ccccc2O1 (stereo unspecified)	-0.7	1.6	7.1	4.7*	3.1	5.1*	1.6
CC(C)CCn1c(=O)c2sccc2n2c(CCCC(=O)N3CCC(N4CCCCC4)CC3)nnc12	-0.6	0.6	-0.2	4.7*	1.7	4.6*	4.1*
Cc1cccc(OCCCN2CCC(C(O)(c3ccccc3)c3ccccc3)CC2)c1	-1.6	nt	1.6	0.3	-0.9	nt	nt
COC(=O)c1ccc(NC(=O)C(=O)c2cccn2C)cc1	0.4	-2.8	18.2*	6.9*	5.1	15.1*	7.3*
SMILES	ssDAF-12 act	DAX1 inh-1	hgDAF12 agonist	DAX1 inh-2	hcDAF-12 act	DAX1 conf	SF1 mutant ctr
Cc1ccc(OCC(=O)N2CCCCCCC2)cc1C	-0.7	0.6	5.1	0.5	0.8	nt	nt
COCC(=O)N/N=C\c1ccccc1OC/C=C/c1ccccc1	-0.7	1.3	11.4*	8.1*	1.4	3.5	4.8*
OC[C@H]1O[C@@H](c2nc(-c3ccc(Br)cc3)no2)C[C@@H]1O	-0.2	nt	11.6*	4.8*	5.8*	6.0*	4.9*
CN(C(=O)C1CCC(=O)N(Cc2cccc(F)c2)C1)C1CCCCC1 (stereo unspecified)	0.5	2.0	8.4	5.2*	0.4	4.0*	2.3
Cc1cc(-c2nnc(SCC(=O)Nc3cccc4ccccc34)n2N)n[nH]1	-0.9	nt	-0.4	-1.6	-2.0	nt	nt
O[C@H](COc1ccccc1)CN1CCC(C(O)(c2ccccc2)c2ccccc2)CC1	-1.0	nt	2.5	1.4	-1.5	nt	nt
COc1cc(SC)ccc1C(=O)NNC(=O)c1cc(C)oc1C	0.3	-0.7	12.8*	11.8*	3.5	6.9*	5.0*
COC1=C[C@H](C(=O)NC2CCN(Cc3ccccc3)CC2)[C@@]2(C)Cc3ccccc3[C@H]2CC1=O	-1.5	nt	-0.6	0.2	-0.5	nt	nt
O=C(c1ccncc1)N(c1ccc(N2CCOCC2)cc1)C(c1ccccc1)c1nc2ccccc2[nH]1 (stereo unspecified)	0.1	nt	13.1*	5.3*	6.2*	7.7*	4.9*
CCC(=O)Nc1ccc(-c2nnc(-c3ccccc3)o2)cc1	0.8	2.3	10.5*	4.5*	2.5	14.5*	4.5*
O=C(NC1CCCCN(Cc2cccc(F)c2)C1=O)c1ccc2ccccc2c1 (stereo unspecified)	-1.4	nt	2.3	0.0	-2.8	nt	nt
Cc1ccc(C2/C(=C(\O)c3c(C)nc4c(C)cccn34)C(=O)C(=O)N2CCN(C)C)o1 (stereo unspecified)	0.1	2.1	1.0	0.1	0.7	nt	nt
CC(=NNc1ccc2ccccc2n1)c1ccccc1O	0.5	-3.7	8.8	5.9*	5.0	0.2	-3.8
O=C(/C=C/c1cccs1)Nc1scc(-c2ccccc2)c1C(=O)O	0.2	0.2	13.0*	4.7*	3.1	7.3*	3.6*
O=C(NCCn1ccc2ccccc21)c1ccc2c(c1)OCO2	0.0	3.2	7.5	4.8*	4.2	12.7*	7.9*
COc1ccc(Cc2nc3ccccc3n2C)cc1	-1.0	-0.2	2.0	0.0	0.8	nt	nt
COc1cccc(/C=C/C(=O)NNC(=O)c2ccco2)c1OC	0.2	0.7	9.9	4.9*	3.7	9.1*	6.5*
COC(=O)N1C[C@H](O)[C@H](O)C[C@@H]1c1ccccc1Br	-0.2	nt	-1.1	-0.9	3.5	nt	nt

Screening data deposited in PubChem by The Scripps Research Institute Molecular Screening Center.
